According to PubChem BioAssay AID1053133 (Broad Institute, 2014):
Where “and” joins values, the source holds several entries; their conditions need not be identical. Equal values may be shown once. About 10 (0.01%) of roughly 89,000 compounds were called active. About 10% were inconclusive and are not listed. No stated cut-off is given here; in the data, active means activity change below about -37% (passing the limit was not always enough); inconclusive means no clear call, values can overlap the other calls; tested in A549 cells. Only a sample is shown.

assay: Vaccinia orthopox stage-specific inhibition, primary screen, cell-based, single point (AID 1053133); settings: Vaccinia-infected cells, mCherry/Venus stage reporter fluorescence, stronger effect = lower value, concentration not given here; activity change (Venus): measured here: Venus reporter, other viral stage

Compound | activity change (Venus) | activity change (mCherry)
COc1ccc2c3c([nH]c2c1)[C@@H](CO)N(C(=O)NC(C)C)CC31CCN(C(=O)c2ccccn2)CC1 | 4.18% | 12.8% (inactive)
O=C(N[C@H]1CC[C@@H](CCn2cc(Cc3ccccc3)nn2)O[C@H]1CO)c1cnccn1 | -8.51% | 6.03% (inactive)
COc1ccc(-c2ccccc2[C@@H]2[C@@H](C#N)N(C(=O)NC3CCCC3)[C@H]2CO)cc1 | -17.8% | -22.2% (inactive)
C[C@@H]1CN([C@H](C)CO)C(=O)c2cc(NC(=O)Nc3ccc(F)cc3)ccc2O[C@@H](C)CCCCO[C@@H]1CN(C)S(=O)(=O)c1cn(C)cn1 | 23.4% | 41.6% (inactive)
CCN1[C@@H]2Cn3c(ccc(-c4cccc(OC)c4)c3=O)[C@H]1[C@@H](C(=O)N(C)C)[C@@H]2CO | 15.1% | 20% (inactive)
CO[C@H]1CN(C)C(=O)c2ccc(NC(=O)C3CCOCC3)cc2OC[C@H](C)NC[C@H]1C | 1.25% | -0.453% (inactive)
CN1c2ccc(C#Cc3cccnc3)cc2[C@H]2[C@H](CCN2S(=O)(=O)c2ccccc2)[C@@H]1CO | -9.21% | -5.16% (inactive)
C[C@H](O)C#Cc1cnc2c(c1)C(=O)N([C@@H](C)CO)C[C@@H](C)[C@@H](CN(C)C(=O)Cc1ccccn1)O2 | 10.7% | 17.6% (inactive)
O=C(C[C@H]1CC[C@H](NC(=O)CCN2CCCCC2)[C@@H](CO)O1)Nc1ccccc1 | 15.9% | 7.83% (inactive)
O=C(NCC[C@H]1CC[C@@H](NS(=O)(=O)c2cccc(Cl)c2)[C@@H](CO)O1)c1cnccn1 | -5.45% | -13.7% (inactive)
C[C@H](CO)N1C[C@H](C)[C@@H](CN(C)Cc2ccc(Oc3ccccc3)cc2)Oc2cc(-c3ccncc3)ccc2S1(=O)=O | 1.19% | 4.26% (inactive)
CO[C@@H]1CC[C@H]2CCN(C)C(=O)C[C@@H](c3ccccc3)CN(C)C(=O)c3cc(C#N)ccc3OC[C@@H]1O2 | -9.45% | -7.23% (inactive)
O=C(C[C@@H]1CC[C@H]2[C@@H](COC[C@H](O)CN2C(=O)Nc2ccccc2)O1)NCc1ccccc1F | 9.72% | 7.54% (inactive)
COc1cccc(S(=O)(=O)N2C[C@@H]3N[C@H](C2)C3c2ccc(-c3cccc(C(=O)N(C)C)c3)cc2)c1 (some centres undefined) | -11.2% | -13.4% (inactive)
CCCC(=O)N1CC2(CCN(C(=O)C3CC3)CC2)c2c(n(C)c3cc(OC)ccc23)[C@H]1CO | -6.7% | -2.69% (inactive)
COCC(=O)Nc1ccc2c(c1)OC[C@@H](C)N(Cc1ccccn1)C[C@H](C)[C@@H](OC)CN(C)C2=O | 15.4% | 16.4% (inactive)

Compound | activity change (Venus) | activity change (mCherry)
C/C=C/c1ccc(C2[C@H]3CNC[C@@H]2N3C(=O)Nc2ccc(F)cc2)cc1 (some centres undefined) | 2.48% and -0.546% | 0.263% (inactive) and -2.6% (inactive)
COc1ccc2c3c([nH]c2c1)[C@H](CO)N(C(=O)CN1CCOCC1)CC31CN(C(C)=O)C1 | 24.1% | 42.6% (inactive)
C[C@@H]1CCCCO[C@@H](CN(C)C(=O)Cc2ccccc2)[C@H](C)CN([C@H](C)CO)C(=O)c2cc(NC(=O)Cc3ccccc3)ccc2O1 | -23.2% | -29.2% (inactive)
CN(C)C(=O)c1ccc(-c2ccc([C@H]3[C@H](CO)N4C(=O)CN(C(=O)C5CCCC5)C[C@@H]34)cc2)cc1 | 3.62% | 4.76% (inactive)
CO[C@H]1CC[C@H]2CCN(C)C(=O)C[C@@H](c3ccccc3)CN(C)C(=O)c3cccc(C#N)c3OC[C@@H]1O2 | 36.7% | 37.9% (inactive)
COc1ccccc1CNC(=O)C[C@H]1CC[C@@H](NC(=O)CN(C)C)[C@@H](CO)O1 | 17.1% | 6.13% (inactive)
COCC#Cc1ccc([C@H]2[C@@H](CO)N3C(=O)CN(C(=O)C4CCCC4)C[C@@H]23)cc1 | 10.7% | 14.5% (inactive)
CO[C@@H]1CN(C)C(=O)c2cc(NS(=O)(=O)Cc3ccccc3)ccc2OC[C@H](C)NC[C@H]1C | 3.49% | -2.28% (inactive)
COc1ccc(NC(=O)N(C)C[C@H]2OCCCC[C@@H](C)Oc3ccc(NS(=O)(=O)c4ccc(F)cc4)cc3C(=O)N([C@H](C)CO)C[C@H]2C)cc1 | -16.7% | -18% (inactive)
O=C(C[C@@H]1CC[C@@H]2[C@H](COC[C@@H](O)CN2S(=O)(=O)c2cccc(Cl)c2)O1)N1CCOCC1 | 10.1% | 21.4% (inactive)
O=C(C[C@@H]1CC[C@@H]2[C@H](COC[C@@H](O)CN2Cc2ccc(Cl)cc2)O1)NCc1ccccc1Cl | -11.5% | -7.35% (inactive)
O=C(C[C@@H]1CC[C@@H]2[C@H](COC[C@H](O)CN2S(=O)(=O)c2ccccc2)O1)N[C@H]1CCN(Cc2ccccc2)C1 | -6.28% | -10.6% (inactive)
COc1cccc(NC(=O)Nc2ccc3c(c2)C(=O)N(C)C[C@H](OC)[C@@H](C)CN[C@@H](C)CO3)c1 | 13.8% | 1.34% (inactive)
CCC(=O)Nc1ccc2c(c1)OC[C@@H](C)N(Cc1ccccc1OC)C[C@H](C)[C@H](OC)CN(C)C2=O | -6.3% | -3.87% (inactive)
COc1ccccc1-c1ccc([C@H]2[C@@H](CO)N(CC3CC3)C23CN(S(C)(=O)=O)C3)cc1 | 0.302% | -10.8% (inactive)
O=C(Nc1ccccc1F)N1CC(=O)N2[C@H](CO)[C@H](c3ccc(C#CC4CC4)cc3)[C@@H]2C1 | -0.75% | -2.67% (inactive)
